High-throughput results deposited in PubChem BioAssay by National Center for Advancing Translational Sciences (NCATS).
TR SRC2 fluor cs: counter-screen for TRb-SRC2 inhibitors: fluorescence interference; hit rate 0.29% among 280,000; TRb/SRC2 Texas Red total fluorescence interference; AID 1479; Potency, µM (top dose mostly 106 µM), inactives show top-dose fluorescence change, negative = quenching; active = well fitted curve in either direction with a large enough effect; inconclusive = small, poorly fitted or top-dose-only effect; also: potency is read from the fitted curve at half-maximal effect; % is scaled to controls: 0 for no effect and ±100 for the full control effect
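Human TRb ligand-binding domain at 0.6 uM with 20 nM Texas Red SRC2 peptide in Tris buffer containing 1 uM T3 and 5% DMSO, incubated with compound 5 h at ambient temperature. Total fluorescence (555/632 nm) calculated as parallel + 2 × perpendicular.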
Tau fibril ThT: inhibitors of human tau fibril formation, thioflavin T binding. P10636. recombinant tau K18 P301L, heparin-induced fibrillization, ThT fluorescence. Potency, µM (top dose mostly 57.4 µM), for inactives: at the highest dose activity, negative = inhibition, most hits filed as inhibitors. hit rate 2.1% among 270,000. AID 1460; also: potency is read from the fitted curve at half-maximal effect; % is scaled to controls: 0 for no effect and ±100 for the full control effect; nearly all actives have a fitted effect of over 55% in size
Target sequence (P10636 561-689 P618L limits assumed): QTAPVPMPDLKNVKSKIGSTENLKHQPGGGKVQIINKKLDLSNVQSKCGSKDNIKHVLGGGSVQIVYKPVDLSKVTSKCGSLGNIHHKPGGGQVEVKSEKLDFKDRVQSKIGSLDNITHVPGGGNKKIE
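Aggregation was driven by heparin (20 uM final) acting on recombinant tau […] bearing P301L in 100 mM sodium acetate pH 7; fibrils were detected with Thioflavin T.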
Tau fluor cs: counter-screen for tau fibril formation inhibitors; tau K18 P301L Alexa594 fluorescence, heparin fibrillization; AID 1463; Potency, µM (series often up to 57.7 µM), for inactives: at the highest dose activity change, negative = decrease; hit rate 0.93% among 280,000; also: potency is read from the fitted curve at half-maximal effect; % is scaled to controls: 0 for no effect and ±100 for the full control effect; nearly all actives have a fitted effect of over 55% in size
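Human K18 P301L tau (15 uM unlabeled plus 0.24 uM Alexa 594-labeled, final) in 100 mM sodium acetate pH 7 was mixed with compound and 20 uM heparin and incubated 6 hr at 37 C.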
Tau fibril FP: tau fibrillization inhibition (FP). K18 P301L tau heparin fibrillization, Alexa594 FP, 6 h. Potency, µM (highest dose often 57.7 µM), for the others: top-dose activity, negative = inhibition, usual class: inhibitors. hit rate 0.39% among 280,000; also: potency is read from the fitted curve at half-maximal effect; % is scaled to controls: 0 for no effect and ±100 for the full control effect; nearly all actives have a fitted effect of over 55% in size
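K18 P301L tau (15 uM unlabeled/0.24 uM Alexa 594-labeled, final) + compound + heparin 20 uM final; 100 mM NaOAc pH 7; 6 hr 37 C; ThT 30 uM final added, 1 hr RT; FP ex 555/em 632 nm.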
TRb-SRC2 inh: inhibitors of human thyroid hormone receptor beta-SRC2 interaction; P10828; TRbeta-SRC2 peptide binding, fluorescence polarization; receptor liganded with 1 µM T3; Potency, µM (doses to about 106 µM), inactives show at the highest dose activity change, negative = inhibition, usual class: inhibitors; hit rate 0.065% among 280,000; AID 1469;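 also: potency is read from the fitted curve at half-maximal effect; plate controls were bound peptide for no effect and peptide without receptor for full effect; nearly all actives have a fitted effect of over 50% in size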
Target sequence (P10828 whole entry, looked up): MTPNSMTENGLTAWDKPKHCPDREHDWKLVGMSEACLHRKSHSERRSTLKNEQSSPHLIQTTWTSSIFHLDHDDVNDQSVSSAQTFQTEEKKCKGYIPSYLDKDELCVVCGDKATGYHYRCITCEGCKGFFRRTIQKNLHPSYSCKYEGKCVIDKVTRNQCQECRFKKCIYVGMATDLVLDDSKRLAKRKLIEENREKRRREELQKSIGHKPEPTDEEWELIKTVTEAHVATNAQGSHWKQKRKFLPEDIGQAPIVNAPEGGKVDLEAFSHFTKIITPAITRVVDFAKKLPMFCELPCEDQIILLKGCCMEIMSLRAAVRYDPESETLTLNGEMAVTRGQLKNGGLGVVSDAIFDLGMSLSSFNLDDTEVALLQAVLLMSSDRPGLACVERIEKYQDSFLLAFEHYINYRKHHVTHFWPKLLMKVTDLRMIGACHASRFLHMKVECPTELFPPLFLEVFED
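Binding of a 20-amino-acid Texas Red SRC2 peptide (20 nM) to TRb ligand-binding domain (0.6 uM) with agonist T3 at 1 uM was followed by fluorescence polarization after a 5 hr room-temperature incubation.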
Tau TEM fibril: Blocks tau fibril formation, electron microscopy; shares compounds with Tau fibril ThT; recombinant tau K18 P301L fibrillization, TEM grading; stronger effect = higher value; fibril grade (0 = clumped fibrils, 4 = only tiny pieces) (no concentration beside the values); hit rate 70% among 45;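 active = compounds whose electron micrographs showed tau fibrils broken into shorter filaments or fragments, graded high on fibril breakup; inconclusive = micrographs gave an unclear fibril picture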
tau fibril sed: reduces sedimented tau K18 P301L aggregates | shares compounds with Tau fibril ThT | recombinant tau K18 P301L (four-repeat tau fragment), sedimentation SDS-PAGE densitometry | inhibition, % at 100 µM | hit rate 50% among 110 | AID 1720; in the data active = inhibition above about 40%; inconclusive = no clear call, values can overlap the other calls; inactive = below about 18%
An asterisk follows results filed as active; u = inconclusive; x = no result shown; ! = not active in a repeat; [ ] = remark or other dose. In the library only some 3.1% were active in any assay of this set; here they are far more common. Unless noted, calls follow the shape of the dose curve; as a rule, active = well fitted curve in the direction sought with a large enough effect; inconclusive = small, poorly fitted or top-dose-only effect, or another doubt; inactive = no such curve, though single readings can be large; an effect the other way counts as inactive or inconclusive.

SMILES	TR SRC2 fluor cs	Tau fibril ThT	Tau fluor cs	Tau fibril FP	TRb-SRC2 inh	Tau TEM fibril	tau fibril sed
COC(=O)CN(CCc1ccccc1)S(=O)(=O)c1ccc(OC)c(OC)c1	1%	1%	-7%	-1%	-5%	x	x
O=C(/C=C/c1ccc(Cl)c([N+](=O)[O-])c1)Nc1ccc(NC(=O)c2ccco2)cc1	-9%	u	u	-13%	3%	x	x
CCOC(=O)c1c(NC(C)=O)c2c3c(sc2n1Cc1nc(-c2cccc(Cl)c2)oc1C)CCCC3	-23%	-11%	-17%	0%	-1%	x	x
O=S(=O)(c1ccc(NC(=S)N/N=C/c2ccc(N3CCOCC3)cc2)cc1)N1CCOCC1	-1%	u	u	14%	5%	x	11
CN(C)c1ccc(-c2cc[nH]c(=O)c2N)cc1	x	x	x	x	x	3*	68*
c1ccc2sc(NCC3CCCO3)nc2c1 (configuration not stated)	-1%	5%	-1%	-3%	0%	x	x
CN(C)C(=O)c1ccc(-c2cc[nH]c(=O)c2N)cc1	x	x	x	x	x	0	48*
Cc1nc2ccccc2oc1=O	-3%	u	u	10%	2%	x	13
Nc1cc(Cl)nc(C(=O)O)c1Cl	-2%[201 µM]	x	x	x	-4%[201 µM]	x	x
Nc1cc(-c2ccccc2)c[nH]c1=O	x	x	x	x	x	u	65*
CCOC(=O)C1=C(O)C(=O)N(CCCn2ccnc2)C1c1ccc(OC)cc1 (configuration not stated)	-7%	5%	5%	6%	1%	x	x
Cc1cc(C)nc(NS(=O)(=O)c2ccc(NC(=O)c3cccs3)cc2)n1	-1%	-2%	-7%	1%	8%	x	x
C[C@@H]1C(=O)N(S(=O)(=O)c2ccc([N+](=O)[O-])cc2)[C@H]1c1ccccc1	-3%	x	x	x	3%	x	x
CCCCOc1ccc(S(=O)(=O)Nc2ccc(-c3ccc(N4CCCCC4)nn3)cc2)cc1	-15%	9%	9%	2%	-6%	x	x
NC[C@@H](O)c1ccc(O)c(O)c1	u	u	-15%	u	-3%	x	18
Nc1c(-c2ccncc2)cc[nH]c1=O	x	x	x	x	x	0	55*
CN(C)S(=O)(=O)c1cccc(NC(=O)CSc2nnnn2-c2ccccc2)c1	-1%	-13%	-33%	u	6%	x	x
COc1ccc(Nc2c(-c3ccc(C)o3)nc3cc(C)ccn23)cc1	1%	u	u	-2%	-6%	x	x
COc1ccc2c(c1)c(CC(=O)N1CCOCC1)c(C)n2C(=O)c1ccc(Cl)cc1	-3%	-6%	-5%	8%	-1%	x	9
Cc1ccc(S(=O)(=O)N(C)c2nc3ccccc3[nH]c2=S)cc1	-3%	1.1µM*	-24%	u	-1%	0	u
CCCCc1cc2c(cn1)=C(OC(=O)C1CCCC1)C(C)(OC(=O)CC)C(=O)C=2 (configuration not stated)	-2%[11.2 µM]	u	-8%[11.6 µM]	1%[11.6 µM]	1%[11.2 µM]	x	x
Cc1c(Cl)cccc1NC(=S)N(Cc1cccnc1)Cc1ccccc1Cl	1%	-4%	-15%	1%	-4%	x	x
COC(=O)c1c(NC(=O)CCCOc2cccc(C)c2)sc2c1C(C(=O)OC)CC2 (configuration not stated)	u	3.2µM*	-28%	u	-3%	2*	56*
O=C(O)CSc1cc(NS(=O)(=O)c2cccc([N+](=O)[O-])c2)c2ccccc2c1O	-5%	1.8µM*	u	4µM*	-13%	4*	79*
COC(=O)c1c(NC(=O)C(C)(C)C)sc2c1C(C(=O)OC)CC2 (configuration not stated)	-5%	-5%	-3%	2%	-8%	x	17
SMILES	TR SRC2 fluor cs	Tau fibril ThT	Tau fluor cs	Tau fibril FP	TRb-SRC2 inh	Tau TEM fibril	tau fibril sed
CC(=O)Nc1ccc2ccccc2c1	-6%	-5%	-5%	0%	-6%	x	x
Nc1scc2c(CO)nn(-c3ccccc3)c(=O)c12	x	x	x	x	x	x	81*
CCOc1ccccc1NC(=O)C(CC)n1c(C(=O)OC)cc2occc21 (configuration not stated)	2%	-13%	-28%	-4%	-6%	x	x
Nc1nn(-c2ccccc2)c(=O)c2c(N)scc12	x	x	x	x	x	x	86*
O=C(Cc1ccccc1)Nc1sc2c(c1C(=O)Nc1ccc(Cl)cc1)CCCC2	6%	8.9µM*	-24%	u	-9%	2*	61*
COc1ccc(C(=O)Nc2ccc(/C(C)=N/NC(=O)c3ccccc3O)cc2)cc1OC	-1%	u	-14%	-1%	2%	x	x
Cc1cc2c(NC(=O)Nc3ccccc3)cccc2nn1	21%	u	-25%	u	u	u	u
O=S(=O)(c1ccc(N=C2NN=C(c3cc(F)ccc3F)CS2)cc1)N1CCOCC1	-3%	6.3µM*	u	u	-6%	3*	44*
CC(C)=CCCC1(C)C=Cc2c(c(C)cc3c2[nH]c2cc(O)ccc23)O1 (configuration not stated)	-2%	28µM*	5µM*[quencher]	u	-2%	x	x
CC1(C(=O)NCc2ccc(Cl)c(Cl)c2)Oc2ccccc2NC1=O (configuration not stated)	1%	-4%	-3%	-3%	6%	x	x
CC(=O)c1cc(NC(=O)c2cccc(C(F)(F)F)c2)c(=O)oc1/C=C/N(C)C	0%	u	-6%	-2%	-3%	x	x
COC(=O)c1ccccc1NC(=O)CSc1nc2sc3c(c2c(=O)[nH]1)CCCC3	2%	7.9µM*	u	14µM*	-2%	2*	58*
NC(=O)c1nn(-c2ccccc2)c(=O)c2c(N)scc12	x	x	x	x	x	x	89*
CC(=O)c1cccc(NC(=O)c2csc3c2CCCCC3)c1	1%	-8%	-26%	2%	5%	x	x
Nc1nc2cc(S(=O)(=O)NC3=NCCCCC3)ccc2s1	-12%	5µM*	-25%	u	-1%	2*	69*
COC(=O)c1c(NC(=O)CCCOc2ccc(C)cc2)sc2c1C(C(=O)OC)CC2 (configuration not stated)	6%	7.9µM*	u	u	2%	2*	56*
NC[C@H](O)c1ccc(O)c(O)c1	-5%	4µM*!	u	6.3µM*!	-4%	3*	75*
COc1cccc(CNc2cccc3cccnc23)c1O	-9%	28µM*	u	u	0%	2*	u
